HCMV antiviral – qHTS Assay for inhibitors of the human cytomegalovirus (HCMV); HFF cells, HCMV-luciferase reporter, 72 h; hits give low values; activity change, negative = inhibition, % at 57.5 µM; 410,000 compounds, 4.5% hits; in the data active = activity change below about -60%; inconclusive = no clear call, values can overlap the other calls; inactive = above about -39%; note: % is set by controls: 0 for no effect and ±100 for the full control effect
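After 16 h attachment at 37C, HFF cells received test compound and HCMV-luciferase (1 PFU/cell); reporter luminescence read 72 h later, data normalized against buffer-only and known inhibitor Salinomycin.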
Shiga inhibitor – A qHTS for Small Molecule Inhibitors of Shiga Toxin; Vero cells, Shiga toxin protein synthesis inhibition reporter; inhibition, % at 38.7 µM; 290,000 compounds, 9.2% hits; AID 2315, 2010; in the data active = inhibition mostly above about 28%, no sharp cut-off; inactive = mostly below about 43%; note: 0% is about no effect
Pf growth 96h – Primary qHTS for delayed death inhibitors of the malarial parasite plastid, 96 hour incubation. P. falciparum luciferase reporter growth, 96 h. Potency, µM (highest dose often 28.7 µM), for the others: at the top dose activity change, negative = inhibition, actives largely listed as inhibitors. 320,000 compounds, 6.9% hits; note: potency is the fitted concentration of half-maximal effect; % is set by controls: 0 for no effect and ±100 for the full control effect
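Plates of compound plus infected erythrocytes (2% hematocrit, 0.05% parasitemia final) incubate 96 hours, 37 C, 5% CO2. Detection reagent added; reduced luminescence from the parasites' luciferase reporter flags inhibition.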
Cycloheximide cs – Cycloheximide Counterscreen for Small Molecule Inhibitors of Shiga Toxin | max response, % | cell reporter, cycloheximide protein synthesis inhibition counterscreen | 300,000 compounds, 12% hits; in the data active = max response mostly above about 13%, no sharp cut-off; inactive = mostly below about 14%; note: read at 38.3 µM for the half of the compounds with a filed dose; 0% is about no effect
Pf growth 48h – Primary qHTS for delayed death inhibitors of the malarial parasite plastid, 48 hour incubation; P. falciparum luciferase growth in erythrocytes, 48 h; Potency, µM (doses to about 28.7 µM), for inactives: at the top dose activity change, negative = inhibition, hits mostly inhibitors; 310,000 compounds, 5.9% hits; AID 504832, 2011; note: potency is the fitted concentration of half-maximal effect; % is set by controls: 0 for no effect and ±100 for the full control effect
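Cell-based growth assay: transgenic P. falciparum expressing firefly luciferase, cultured in red cells within RPMI 1640 containing 0.5% w/v Albumax, 24 mM bicarbonate and gentamycin. A drop in luciferase activity indicates inhibition.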
Starred values were filed as active, the others as inactive; i = inactive; ? = inconclusive; · = not tested or not shown; ! = a repeat was not active; [ ] = another dose, or the depositor's remark. Most compounds without a hit are left out; they make up all but 20% or so of the library. Unless noted, calls come from the whole dose curve; as a rule, active = well fitted inhibition curve with a large enough effect; inconclusive = small, poorly fitted or top-dose-only effect, or another doubt; inactive = no such curve, though single readings can be large or run the other way.

SMILES	HCMV antiviral	Shiga inhibitor	Pf growth 96h	Cycloheximide cs	Pf growth 48h
O=C(CSc1nnc(CNC(=O)c2ccccc2F)o1)c1ccccc1	24	-1	-11%	11	7%
CN1C2CCC1CC(OC(=O)c1c[nH]c3ccccc13)C2 (stereo unspecified)	9	-10	?	-2	12µM*!
CCC(C)(C)NC(=O)CN(C(=O)CCC(=O)Nc1nccs1)c1ccccc1C	13	-4	10µM*	-1	-24%
c1ccc(-n2ncc3c(NCc4cccs4)ncnc32)cc1	58	52*	88%	51*	70%
COc1ccc(NS(=O)(=O)c2ccc(C(=O)OC(C)C(=O)N3CCOCC3)cc2)cc1 (stereo unspecified)	-10	-11	-8%	2	-4%
COc1ccc(C(=O)Nc2nnc(CC(=O)N/N=C/c3ccc(O)cc3O)s2)cc1	-35	43*	?	17*	-3%
COc1ccc(C(=O)Nc2ccccc2SCc2cc(=O)n3nc(C)sc3n2)cc1OC	-17	-7	?	-4	-8%
COc1ccc(NC(=O)CN(Cc2ccccc2)Cc2ccccc2)cc1S(N)(=O)=O	-62*	-8	?	-2	?
CCOC(=O)c1c(-c2ccccc2)oc2ccc(O)c(CN3CCN(C)CC3)c12	-66*	-6	3.3µM*	-3	3.7µM*
COc1ccccc1CNC(=O)C1CCN(c2nc3ccc(C)cc3[nH]2)CC1	0	·	·	·	·
CC(=O)c1ccc(OCC(O)CN2CCN(S(=O)(=O)c3c(C)c(C)cc(C)c3C)CC2)cc1 (stereo unspecified)	-72*	-3	-23%	-1	?
COc1cccc(-n2c(-c3cccc(F)c3)nc3c(cnn3-c3ccc(C)cc3)c2=O)c1	-28	·	·	·	·
CC1=Nc2ccccc2N=C(NC(=O)CSC(=S)N2CCN(C)CC2)C1c1ccccc1 (stereo unspecified)	99	-6	?	1	?
COc1ccc(Cn2nnc3c(=O)[nH]c(C4CCCN(C(=O)c5ccccc5Cl)C4)nc32)cc1OC (stereo unspecified)	8	·	·	·	·
CCOc1ccc(CNC(=O)CCS(=O)(=O)c2cc3c4c(c2)CCN4C(=O)CC3)cc1OC	0	·	·	·	·
CC(C)n1c(O)c(N=NC(=O)CNC(=O)Cc2ccc(Cl)cc2)c2ccccc21	-21	-10	-18%	-3	-10%
CC1CC(N(C(=O)c2ccc(Cl)cc2)c2ccccc2)c2ccccc2N1C(=O)c1ccco1 (stereo unspecified)	-27	-6	9.3µM*	-1	·
Cc1ccc(S(=O)(=O)NNC(=O)Nc2cccc(C)c2C)c(C)c1	0	-16	?	1	11%
O=C(C[n+]1cc(-c2ccccc2)n2c1CCC2)Nc1nc(-c2ccc(F)cc2)cs1	8	-4	10µM*	-5	?
Oc1cccc2ccc(/C=C/c3ccccc3Cl)nc12	-29	72*	-17%	40*	0%
Nc1nc(Br)c2c(F)cccc2c1-c1ccc(Cl)cc1	-2	-8	13µM*	-2	?
CCOC(=O)CCCNC(=O)COC(=O)CCC(=O)c1ccc(F)cc1	11	-33	48%	-11	·
CC1(C)C2CCC1(C)C(NC(=O)CCN1CCCCC1)C2 (stereo unspecified)	-9	-10	0.093µM*	1	5%
Cc1ccc(S(=O)(=O)N2CCCC(C(=O)N(Cc3cccs3)C3CC3)C2)cc1 (stereo unspecified)	-39	11	13µM*	6	5.2µM*
Cc1ccc(C(=O)Nc2sc(C)c(-c3ccccc3)c2C(N)=O)cc1[N+](=O)[O-]	?	127*	141%[5.75 µM]	62*	223%
SMILES	HCMV antiviral	Shiga inhibitor	Pf growth 96h	Cycloheximide cs	Pf growth 48h
CC1CCC(NC(=O)Nc2cccs2)CC1 (stereo unspecified)	56	44*	·	24*	·
C=CCn1c(C)cc(C(=O)CSc2ccc(NC(C)=O)cc2)c1C	?	114*	i	43*	48%
Cc1ccc(NC(=O)Cn2c(=O)c3ccc(Cl)cc3n3nncc23)cc1	-8	·	·	·	·
Cc1sc2ncnc(N/N=C/c3cccc(O)c3)c2c1C	?	29*	35%	42*	64%
CCN(CC)c1ccc(NC(=O)COc2ccccc2C#N)cc1S(=O)(=O)Nc1ccc(OC)cc1	14	44*	4.1µM*	10	8.3µM*
CCOC(=O)CCc1c(C)c2ccc(O)cc2oc1=O	-17	-1	?	13*	-7%
Cn1c(CNC(=O)CNC(=O)c2cccc(F)c2)cc(=O)n(C)c1=O	12	-2	15%	0	21%
COc1ccccc1CNC(=O)CN(C)CC(=O)Nc1ccc(F)c(F)c1F	0	·	·	·	·
Cc1nn(-c2ccccc2)c(Cl)c1C(=O)Nc1nnc(C2CCCCC2)s1	-2	3	-9%	-2	61%
O=C1CN(C(=O)COC(=O)CCC(=O)c2ccc3c(c2)OCCO3)c2ccccc2N1	-26	35	-3%	19*	-1%
CN(C)CCCNC(=S)Nc1ccc(Oc2ccccc2)cc1	?	67	?	26*	23%
COc1ccccc1N1CCN(C(=O)c2cc(-c3ccc(Cl)cc3)on2)CC1	42	4	46%	18	-2%
COc1ccccc1N1CCN(C(=O)Cn2ncc3c(=O)oc4ccccc4c32)CC1	6	·	·	·	·
CC(=O)OCC12CC(OC(=O)CC(C)C)C(C)=CC1OC1C(O)C(OC(C)=O)C2(C)C12CO2 (stereo unspecified)	-97*	·	·	·	·
Cc1cc2cc(CCNC(=O)CCCc3ccccc3)c(=O)[nH]c2cc1C	17	8	-16%	9	-17%
Cc1nc2nc(SCC(=O)NCCCN3CCOCC3)nn2c(C)c1Cc1ccccc1	?	-11	3.3µM*	1	?
CC(=O)NC(=S)NNC(=O)COc1ccc(Br)cc1	-22	32	25%	21*	17%
CCOc1ccc(NC(=O)c2cc(C)nc3c2c(C)nn3-c2cccc(F)c2)cc1	-5	·	·	·	·
Nc1c(-c2cccs2)nc2ccccn12	18	·	·	·	·
COC(=O)c1ccc(NC(=O)COC(=O)C2=NN(c3ccccc3)C(=O)CC2)cc1	0	·	?	·	-28%
CCOC(=O)c1sc(=S)n(-c2ccccc2)c1SC	15	-7	13µM*	-2	12µM*
COc1ccc(C)cc1NC(=O)Cn1cc(S(=O)(=O)N2CCC(C)CC2)c2ccccc2c1=O	14	·	·	·	·
CCCCN(Cc1ccccc1)S(=O)(=O)c1cc(Br)cc2c1N(C(C)=O)C(C)C2 (stereo unspecified)	-65*	-27	·	-2	12µM*
CC(C)(C)c1cc(C(=O)NC2CC2)n(Cc2ccc(F)cc2)n1	-3	23	?	-4	?
O=C(CSc1ncn[nH]1)NCCc1ccccc1	7	3	-1%	5	·
SMILES	HCMV antiviral	Shiga inhibitor	Pf growth 96h	Cycloheximide cs	Pf growth 48h
Nn1c(SCC(=O)N2CCCc3ccccc32)nnc1-c1ccc(Cl)cc1	-22	15	12µM*	-2	0%
CCOC(=O)C1CCCN(S(=O)(=O)c2cc3c4c(c2)CC(=O)N4CCC3)C1 (stereo unspecified)	-13	·	·	·	·
O=C(COc1ccc2oc(-c3ccccc3)cc(=O)c2c1)NCc1ccco1	·	58	11%	25*	3%
CCC12C(=O)C(CC)(C(c3ccccc3)=C1c1ccccc1)[C@@H]1C(=O)N(c3ccccc3)C(=O)C12 (stereo partly specified)	-61*	-6	?	-1	2.1µM*
CSc1ccc(Cn2c(C)c(C(=O)NCc3cccc(C)c3)sc2=O)cc1	-67*	·	·	·	·
O=C(CN1C(=O)C2(SCC(=O)N2c2ccc(Cl)cc2)c2ccccc21)NCCc1ccccc1 (stereo unspecified)	21	·	·	·	·
COc1ccccc1Cc1c(-c2ccc(C)cc2)nc2c3ccccc3ccn12	23	·	·	·	·
Cc1ccnc(N2C(=O)c3ccccc3C2O)c1 (stereo unspecified)	98	42	15%	39*	·

Screens (PubChem BioAssay)
